# A selection: hits, their analogues and other compounds. The true share with any hit is near 4.2%.
# tim23-1 inh: growth inhibitors of tim23-1 mutant yeast; S. cerevisiae tim23-1 growth, BacTiter-Glo luminescence, 24 h; AID 463212; inhibition, % at 20 µM; 1.3% of 330,000 active;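 active = growth inhibition of the mutant yeast at or above 50%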;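 also: temperature-sensitive mutant grown at 25 °C; plate controls were DMSO-treated mutant yeast for no effect and medium wells lacking yeast for full effect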
# TIM10 inh: inhibits growth of TIM10 yeast strain. S. cerevisiae TIM10 strain growth, BacTiter-Glo luminescence, 24 h. inhibition, % at 10 µM. 1.4% of 330,000 active;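 active = inhibition of 40% or more at the single tested concentration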;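 also: wild-type TIM10 isogenic control strain grown at permissive 25 °C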
# NALP1 inh: inhibitors of NALP1 inflammasome in yeast. 0.61% of 280,000 active. inhibition, % at 10 µM. S. cerevisiae NALP1/ASC/caspase-1 growth, X-gal OD620, 72 h; in the data active = inhibition mostly above about 24%, no sharp cut-off; inactive = mostly below about 32%
# V-ATPase pHluor: yeast V-ATPase proton transport regulation by pHLuorin; S. cerevisiae, pHLuorin cytosolic pH fluorescence; response, % at 10 µM; 0.37% of 350,000 active; AID 504577; in the data active = response mostly above about 7.3%, no sharp cut-off; inactive = mostly below about 5.4%; also: actives read high
# NALP3 yeast inh: inhibitors of NALP3 inflammasome in yeast. Yeast reconstituted NLRP3/ASC/caspase-1, beta-gal luminescence, 24 h. inhibition, % at 10 µM. 0.39% of 330,000 active. AID 2825;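 active = inhibition of 50% or more; inactive = inhibition below 50%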;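 also: plate controls were induced DMSO wells for no effect and uninduced yeast grown without galactose for full effect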
# tim10-1 inh: tim10-1 yeast growth inhibition; S. cerevisiae tim10-1 ts strain growth, BacTiter-Glo, 24 h; inhibition, % at 20 µM; 2.2% of 330,000 active;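 active = inhibition of at least 40%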;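 also: mutant grown at 25 °C; 0% = DMSO wells with yeast and 100% = wells holding no yeast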
# tim10-1 confirm: tim10-1 yeast growth inhibition, confirmed | S. cerevisiae tim10-1 ts strain growth, BacTiter-Glo, 24 h | inhibition, % at 20 µM | 56% of 7,400 active | shares compounds with tim10-1 inh | AID 463213;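 active = inhibition of yeast growth at or above a set limit in either of two repeat tests at 20 µM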;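 also: tim10-1 mutant grown at permissive 25 °C to find synthetic lethal compounds; 0% = DMSO yeast wells and 100% = medium wells without yeast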
# tim10 confirm: TIM10 yeast growth inhibition, confirmed | shares compounds with TIM10 inh | S. cerevisiae tim10 strain growth, BacTiter-Glo luminescence, 24 h | inhibition, % at 10 µM | 63% of 4,600 active | AID 463215;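 active = inhibition of yeast growth at or above a set limit in either of two replicates at 10 µM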;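 also: this counterscreen used the strain with wild-type TIM10; 0% = yeast with DMSO and 100% = medium wells lacking yeast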
# * = called active by the depositor; · = no result given.
SMILES,tim23-1 inh,TIM10 inh,NALP1 inh,V-ATPase pHluor,NALP3 yeast inh,tim10-1 inh,tim10-1 confirm,tim10 confirm
CCOC(=O)c1c(N)sc(C(O)(C(F)(F)F)C(F)(F)F)c1-c1ccc(F)cc1,41,41*,3,·,-27,43*,20,21
COc1cccc2c1OCC([C@@H]1C[C@H]3CN(Cc4cccc(Cl)c4)C(=O)[C@]34CCCN14)=C2,21,-1,16,3,9,9,·,·
COc1ccccc1C(=O)Nc1ccc(S(=O)(=O)N2CCCCC2c2cccnc2)cc1 (centres undefined),38,63*,2,-2,12,64*,70*,78*
O=C(NCc1nnc(SCC(=O)N2CCN(c3ccccc3)CC2)o1)c1c(F)cccc1F,3,-1,15,2,15,-7,·,·
Oc1ccc(Cl)cc1-c1cc(-c2cccc(Br)c2)n[nH]1,49,53*,10,1,2,48*,37*,49*
O=C(Nc1ccc(Cl)c(Cl)c1)OCc1cccnc1,6,44*,8,-1,-15,50*,47*,30*
O=[N+]([O-])c1ccccc1/C=N/Nc1nccnc1Cl,-1,21,-6,-2,10,8,·,·
Cc1cc2ncn(-c3ncnc4scc(-c5ccccc5)c34)c2cc1C,40,41*,6,-2,4,50*,45*,37*
CCSc1nnc(-c2ccc(S(=O)(=O)NCc3cccs3)cc2)o1,46,45*,7,0,35,45*,50*,30*
Cc1ccc(NC(=O)C2CCCN(S(=O)(=O)c3cccnc3)C2)c(C)c1 (centres undefined),11,-5,18,0,16,14,·,·
CC(C)c1ccc(NC(=S)NNC(=O)c2cccnc2)cc1,11,22,0,0,32,8,·,·
CC(C1CC1)N(Cc1ccccc1)C(=S)Nc1ccccc1 (centres undefined),36,42*,-10,6,5,42*,30,40*
CC(C1CC1)N(Cc1ccccc1)C(=S)Nc1cccc(C(F)(F)F)c1 (centres undefined),47,53*,44,2,-13,49*,48*,0
Cn1c(O)c(N=NC(=O)CNC(=O)c2ccco2)c2ccccc21,1,-2,·,-3,17,10,·,·
COc1cccc(-c2nn(C)c3sc(C(=O)N4CCN(c5ccccn5)CC4)cc23)c1,30,41*,-5,2,17,43*,32*,-16
CC(=O)Nc1cccc(NC(=O)c2cc([N+](=O)[O-])ccc2N2CCCCC2)c1,15,16,·,2,17,11,·,·
O=C(Nc1nc2ccc(F)cc2s1)c1cccc(S(=O)(=O)N2CCc3ccccc32)c1,28,50*,29,-1,0,40*,21,-1
COc1ccc2c(c1)C(=O)N1[C@H]3c4cc(C)ccc4OC[C@@H]3[C@H](c3ccccc3)[C@]1(C)C(=O)N2,-10,-9,·,1,0,29,·,·
N#Cc1nc(-c2ccc(F)cc2)oc1N1CCCC1,19,-5,8,-2,7,26,·,·
Cc1ccccc1C(=O)O/N=C(\N)c1cccc([N+](=O)[O-])c1,48,50*,0,0,35,68*,74*,48*
O=C(Nc1cc(Sc2ccccn2)cc([N+](=O)[O-])c1)c1cccc(Cl)c1,38,54*,14,-2,14,42*,34*,-1
Nc1nc(SCC(=O)Nc2cc(Cl)c(Cl)cc2Cl)n[nH]1,-4,1,·,0,5,2,·,·
O=C(Oc1ccc2c3c(c(=O)oc2c1)CCCC3)c1cccs1,13,21,29,-1,24,-2,·,·
O=C(Cn1ccccc1=O)Nc1ccc(Cl)c(S(=O)(=O)N2CCCCC2)c1,-3,-4,·,-2,11,19,·,·
CC(=O)C(Sc1nc(N(C)C)nc(N(C)C)n1)C(=O)Nc1ccccc1 (centres undefined),28,97*,7,0,4,40*,23,16
SMILES,tim23-1 inh,TIM10 inh,NALP1 inh,V-ATPase pHluor,NALP3 yeast inh,tim10-1 inh,tim10-1 confirm,tim10 confirm
Cc1cccc(Nc2nc(N)c([N+](=O)[O-])c(N3CCN(C)CC3)n2)c1,-3,1,14,-7,11,11,·,·
CCC(C)N(C(=O)COC(=O)c1ccccc1SCC(=O)N1CCCC1)C1CCS(=O)(=O)C1 (centres undefined),4,7,8,-3,7,-17,·,·
O=C(C[n+]1cccc(Br)c1)c1ccc(-c2ccccc2)cc1,6,-159,9,-4,23,-96,·,·
CC(=O)c1c(N2CCN(c3cccc(Cl)c3)CC2)nc(=S)n(-c2ccccc2)c1C,7,10,-4,1,24,10,·,·
FC(F)(F)Oc1ccc(NC(=S)Nc2ccc(OC(F)(F)F)cc2)cc1,49,57*,·,5,31,50*,62*,70*
CC1CCCC(C)N1C(=O)COC(=O)c1ccccc1O (centres undefined),10,4,·,-1,4,4,·,·
COc1ccccc1N=c1oc2cc(O)ccc2cc1C(N)=O,45,40*,6,4,22,47*,48*,33*
COc1ccccc1/C=C/C(=O)c1cc(Br)ccc1OC(=O)c1ccco1,49,42*,·,-2,4,50*,42*,1
Cn1c(Cl)cnc1C1CC(=O)c2cc(Cl)ccc2O1 (centres undefined),18,72*,40,-2,-7,66*,58*,5
O=C(N/N=C/c1sc(N2CCCCC2)nc1-c1cccs1)C1CC1,48,47*,31*,2,12,47*,36*,36*
Cc1ccc(-c2cc3c(N=O)c4ccccc4c-3n[nH]2)cc1,38,44*,-16,3,5,43*,10,29*
O=Nc1c2nc3ccccc3n(O)c-2c2ccccc12,40,75*,0,-1,-1,84*,83*,71*
Cc1ccc(/C(N)=N/OC(=O)c2ccc3ccccc3c2)cc1,49,55*,28,-1,22,54*,53*,66*
O=C1CN(S(=O)(=O)c2ccc([N+](=O)[O-])cc2)CC(=O)N1,-1,3,-14,3,-9,-9,·,·
Cc1cc(C)n(-c2nc(Nc3ccccc3)nc(-n3nc(C)cc3C)n2)n1,-13,-4,24,-2,12,8,·,·

# Screening results from PubChem BioAssay.
